Assay results reported in the supplement of paper PMC9262897, “Low-cost anti-mycobacterial drug discovery using engineered E. coli” (Nature Communications, 2022).
Where a name gives a salt, the structure may show the parent alone. ± gives the standard deviation of the averaged measurements.

Test system: E. coli TESEC Mtb DapB
Assay: growth (OD600 after 10 h); higher = more growth (less inhibition)
Conditions: arabinose induction (level): High; compound 0.1 mM; raw OD600 reference: median of DMSO wells […], cell-free background 0.041
Description: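 TESEC E. coli strains in which the native enzyme is deleted and replaced by arabinose-inducible Mtb Asd, DapB, CysH or TrpD, each grown in its selective medium. Strains were screened against the Prestwick library at 0.1 mM and 1% DMSO in 384-well format at low and high arabinose induction. Growth is read as OD600 after 10 h in triplicate.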

Row | Structure (SMILES) | growth
1 | COc1ccccc1OCCNCC(O)COc1cccc2[nH]c3ccccc3c12 (stereo not given) [Carvedilol] | 0.0942 ± 0.026
2 | COc1ccc(CC(C)NCC(O)c2ccc(O)c(NC=O)c2)cc1 (stereo not given) [Formoterol fumarate] | 0.212 ± 0.019
3 | CC(C)(C)NC[C@H](O)COc1nsnc1N1CCOCC1 [Timolol maleate salt] | 0.206 ± 0.016
4 | OC(c1cc(C(F)(F)F)nc2c(C(F)(F)F)cccc12)C1CCCCN1 (stereo not given) [Mefloquine hydrochloride] | 0.0464 ± 0.00035
5 | COc1ccc(-c2ccc(=N)n(CCCC(=O)O)n2)cc1 [Gabazine bromide] | 0.206 ± 0.0056
6 | CCn1cc(C(=O)O)c(=O)c2cc(F)c(N3CCNC(C)C3)c(F)c21 (stereo not given) [Lomefloxacin hydrochloride] | 0.0491 ± 0.0012
7 | COc1cc([C@@H]2c3cc4c(cc3[C@@H](O[C@@H]3O[C@@H]5CO[C@@H](C)O[C@H]5[C@H](O)[C@H]3O)[C@H]3COC(=O)[C@H]23)OCO4)cc(OC)c1O [Etoposide] | 0.113 ± 0.0098
8 | CCCCC(O)c1ccccc1 (stereo not given) [Fenipentol] | 0.227 ± 0.013
9 | Cc1[nH]cnc1CN1CCc2c(c3ccccc3n2C)C1=O [Alosetron hydrochloride] | 0.196 ± 0.017
10 | COc1c2occc2c(OC)c2c(=O)cc(C)oc12 [Khellin] | 0.182 ± 0.0039
11 | O=C(NCCNCC(O)COc1ccc(O)cc1)N1CCOCC1 (stereo not given) [Xamoterol hemifumarate] | 0.21 ± 0.0088
12 | O=C(O)c1ccccc1OP(=O)(O)O [Fosfosal] | 0.21 ± 0.017
13 | CCCC(CCC)C(=O)O [Valproic acid] | 0.202 ± 0.011
14 | CC1(C)O[C@@H]2C[C@H]3[C@@H]4C[C@H](F)C5=CC(=O)CC[C@]5(C)[C@H]4[C@@H](O)C[C@]3(C)[C@]2(C(=O)CO)O1 [Flurandrenolide] | 0.216 ± 0.0087
15 | Nc1ccn([C@@H]2O[C@H](CO)[C@@H](O)C2(F)F)c(=O)n1 [Gemcitabine] | 0.157 ± 0.0053
16 | Nc1nc(=O)c2c([nH]1)NC[C@@H](CNc1ccc(C(=O)N[C@@H](CCC(=O)O)C(=O)O)cc1)N2C=O [Folinic acid calcium salt] | 0.203 ± 0.012
17 | C[C@H](CS)C(=O)N1CCC[C@H]1C(=O)O [Captopril] | 0.187 ± 0.019
18 | O=S(=O)(O)CCS [Mesna] | 0.204 ± 0.009
19 | OC(CCN1CCCCC1)(c1ccccc1)c1ccccc1 [Pridinol methanesulfonate salt] | 0.194 ± 0.02
20 | CC1(C)NC(=O)N(c2ccc([N+](=O)[O-])c(C(F)(F)F)c2)C1=O [Nilutamide] | 0.194 ± 0.012

Same assay, conditions: arabinose induction (level): Low; compound 0.1 mM; raw OD600 reference: median of DMSO wells 0.227, cell-free background 0.041

Row | Structure (SMILES) | growth
21 | COc1ccccc1OCCNCC(O)COc1cccc2[nH]c3ccccc3c12 (stereo not given) [Carvedilol] | 0.06 ± 0.004
22 | COc1ccc(CC(C)NCC(O)c2ccc(O)c(NC=O)c2)cc1 (stereo not given) [Formoterol fumarate] | 0.238 ± 0.025
23 | CC(C)(C)NC[C@H](O)COc1nsnc1N1CCOCC1 [Timolol maleate salt] | 0.258 ± 0.018
24 | OC(c1cc(C(F)(F)F)nc2c(C(F)(F)F)cccc12)C1CCCCN1 (stereo not given) [Mefloquine hydrochloride] | 0.0483 ± 0.0032
25 | COc1ccc(-c2ccc(=N)n(CCCC(=O)O)n2)cc1 [Gabazine bromide] | 0.208 ± 0.021
26 | CCn1cc(C(=O)O)c(=O)c2cc(F)c(N3CCNC(C)C3)c(F)c21 (stereo not given) [Lomefloxacin hydrochloride] | 0.0483 ± 0.0006
27 | COc1cc([C@@H]2c3cc4c(cc3[C@@H](O[C@@H]3O[C@@H]5CO[C@@H](C)O[C@H]5[C@H](O)[C@H]3O)[C@H]3COC(=O)[C@H]23)OCO4)cc(OC)c1O [Etoposide] | 0.0846 ± 0.011
28 | CCCCC(O)c1ccccc1 (stereo not given) [Fenipentol] | 0.227 ± 0.025
29 | Cc1[nH]cnc1CN1CCc2c(c3ccccc3n2C)C1=O [Alosetron hydrochloride] | 0.262 ± 0.041
30 | COc1c2occc2c(OC)c2c(=O)cc(C)oc12 [Khellin] | 0.253 ± 0.1
31 | O=C(NCCNCC(O)COc1ccc(O)cc1)N1CCOCC1 (stereo not given) [Xamoterol hemifumarate] | 0.232 ± 0.024
32 | O=C(O)c1ccccc1OP(=O)(O)O [Fosfosal] | 0.239 ± 0.0092
33 | CCCC(CCC)C(=O)O [Valproic acid] | 0.246 ± 0.0077
34 | CC1(C)O[C@@H]2C[C@H]3[C@@H]4C[C@H](F)C5=CC(=O)CC[C@]5(C)[C@H]4[C@@H](O)C[C@]3(C)[C@]2(C(=O)CO)O1 [Flurandrenolide] | 0.239 ± 0.0036
35 | Nc1ccn([C@@H]2O[C@H](CO)[C@@H](O)C2(F)F)c(=O)n1 [Gemcitabine] | 0.177 ± 0.035
36 | Nc1nc(=O)c2c([nH]1)NC[C@@H](CNc1ccc(C(=O)N[C@@H](CCC(=O)O)C(=O)O)cc1)N2C=O [Folinic acid calcium salt] | 0.218 ± 0.014
37 | C[C@H](CS)C(=O)N1CCC[C@H]1C(=O)O [Captopril] | 0.21 ± 0.027
38 | O=S(=O)(O)CCS [Mesna] | 0.214 ± 0.046
39 | OC(CCN1CCCCC1)(c1ccccc1)c1ccccc1 [Pridinol methanesulfonate salt] | 0.262 ± 0.035
40 | CC1(C)NC(=O)N(c2ccc([N+](=O)[O-])c(C(F)(F)F)c2)C1=O [Nilutamide] | 0.252 ± 0.0066
